Assay results reported in the supplement of paper PMC13380429.
A number with no mark means an inactive call.

System: Vero E6 infected with SARS-CoV-2
Experiment: inhibition of SARS-CoV-2 cytopathic effect; higher = more antiviral protection, active = above 15
Details: 48 h

| Structure (SMILES) | inhibition of SARS-CoV-2 cytopathic effect (1 nM) | inhibition of SARS-CoV-2 cytopathic effect (8.33 nM) | inhibition of SARS-CoV-2 cytopathic effect (100 nM) | inhibition of SARS-CoV-2 cytopathic effect (833.33 nM) | inhibition of SARS-CoV-2 cytopathic effect (10000 nM) |
| --- | --- | --- | --- | --- | --- |
| COc1ccc(/C=C/C(=O)/C=C(O)/C=C/c2ccc(OC)c(OC)c2)cc1OC | 1.2% | -0.13% | 3.36% | 5.15% | 19.7% (active) |
| C[C@]12C=CC(=O)N[C@@H]1CC[C@@H]1[C@@H]2CC[C@]2(C)[C@@H](C(=O)Nc3cc(C(F)(F)F)ccc3C(F)(F)F)CC[C@@H]12 [dutasteride] | -4.2% | -3.31% | 1.66% | -2.35% | -7.18% |
| CC(C)C[C@H](CN)CC(=O)O | -2.46% | -1.59% | -0.55% | -0.08% | 0.02% |
| CN(C)CCOC(c1ccccc1)c1ccccc1.Cn1c(=O)c2[nH]c(Cl)nc2n(C)c1=O [dimenhydrinate] | 1.11% | -2% | 0.95% | 0.58% | 0.68% |
| CC(C)NC[C@@H](O)c1ccc(O)c(O)c1 (racemic) [isoprenaline] | 1.39% | -0.18% | -0.08% | 0.77% | -2.47% |
| COc1ccc(Cc2cnc(N)nc2N)cc1OC [diaveridine] | -0.02% | 0.43% | -0.86% | 2.81% | 0.75% |
| CC[C@H](C)[C@@H]1NC(=O)[C@H](Cc2ccc(O)cc2)NC(=O)[C@@H](N)CSSC[C@@H](C(=O)N2CCC[C@H]2C(=O)N[C@@H](CC(C)C)C(=O)NCC(N)=O)NC(=O)[C@H](CC(N)=O)NC(=O)[C@H](CCC(N)=O)NC1=O [oxytocin] | 5.14% | 3.79% | 3.52% | 0.66% | -0.57% |
| N[C@@H](C(=O)O)c1ccc(C(=O)O)c(C(=O)O)c1 (racemic) | 2.59% | 0.287% | 1.6% | -2.93% | -0.293% |
| C[C@@]1(O)[C@H](O)[C@@H](CO)O[C@H]1n1ccc(N)nc1=O | 5.4% | -1.76% | -3.15% | -5.49% | -2.07% |
| CN(C)/C=N/c1c(I)cc(I)c(CCC(=O)O)c1I [iopodic-acid] | -3.57% | 0.15% | -0.76% | 0.26% | -2.24% |
| C[C@@H](N)c1ccc(C(=O)Nc2ccnc3[nH]ccc23)cc1 | 0.69% | -1.06% | 0.35% | -5.51% | -13.4% |
| COc1ccc(Cl)cc1NC(=O)Nc1cc(C)nc2ccccc12 | 1.48% | -2.11% | -0.41% | 1.18% | -17.7% |
| CCOC(=O)CNC(=O)[C@@H]1CCCN1C(=O)Cc1ccccc1 | 0.67% | -0.95% | 3.29% | 2.08% | 1.46% |
| O=C(NCCCCN1CCN(c2cccc(Cl)c2Cl)CC1)c1ccc2c(c1)Cc1ccccc1-2 | 0.39% | 2.85% | -2.31% | -1.17% | -3.44% |
| Cn1ncc(Cl)c1-c1cc(C(=O)N[C@H](CN)Cc2ccc(F)c(F)c2)oc1Cl [uprosertib] | -2.98% | -0.16% | -1.46% | 0.21% | -3.53% |
